Source: PubChem BioAssay
“And” between values parts separate entries of the source, which are not always exact repeats. Identical values can stand only once. The source made the active and inactive calls.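 Rule for the calls, unless noted: active = inhibition at or above 50% relative to wild type and mutant plate controls; inactive = inhibition below 50%.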

Legend:
[1] = inhibitors of TNFa-induced NFkB p65 translocation, primary screen, imaging, HUVEC, MLSMR starter and 10KST1 sets (AID 438;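 active = inhibition above 20% together with a positive visual image hit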;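 note: compound added about 3h40 before a 20 min TNFalpha stimulation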;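 for inhibition: signal is the nuclear over cytoplasmic p65 intensity ratio per well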); conditions: HUVEC TNFa-induced p65 nuclear translocation; cell count: measured here: nuclei count (cytotoxicity indicator), at 2.08 µM; inhibition: at 2 µM, stronger effect = higher value, 0% TNFa-plus-vehicle, 100% no-TNFa wells
[2] = inhibitors of mutant huntingtin aggregation, primary screen, imaging, exon1htt(103Q)mCFP cells, high-content imaging (AID 483;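 active = visual image review flags a hit and inhibition of aggregation exceeds 20%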;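 note: compound exposure lasted 3 days before fixation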;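 for nuclei count: percent of the per-plate median nuclei count of sample wells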); conditions: exon1htt(103Q)mCFP cell line, aggregate imaging, at 2 µM; inhibition of aggregation: stronger effect = higher value; nuclei count: measured here: cell count, toxicity
[3] = inhibitors of E-selectin induction by TNFa, primary screen, imaging, HUVEC, immunofluorescence, MLSMR starter and 10KST1 sets (AID 487;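 active = visually confirmed hit in the image check and inhibition above 20%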;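 for inhibition: signal is fraction of cell area covered by stained E-selectin grains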;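 for nuclei count: 100% = median nuclei count of all wells on the same plate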); conditions: HUVEC TNFalpha-induced E-selectin immunofluorescence imaging, at 2 µM; inhibition: stronger effect = higher value; nuclei count: measured here: cell number, toxicity
[4] = DUSP6 inhibitors restoring Erk phosphorylation by chemical complementation, primary imaging in DUSP6-transfected HeLa (AID 609;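 active = compounds giving at least 50% inhibition in the cell-based MKP-3 phosphatase rescue imaging test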;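 for inhibition: phospho-Erk level distribution per well compared with pooled transfected vehicle control wells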); conditions: HeLa MKP-3 transfected, phospho-Erk imaging KS statistic, at 10 µM, cells stimulated with TPA for 15 min
[5] = biological target: Dual specificity protein phosphatase 6 (Homo sapiens) (UniProt Q16828); assay: as above; conditions: HeLa MKP-3 transfected, phospho-Erk imaging KS statistic; at 10 µM; stronger effect = higher value; cells stimulated with TPA for 15 min
Chain of Dual specificity protein phosphatase 6 (Homo sapiens) (Q16828 whole entry, looked up): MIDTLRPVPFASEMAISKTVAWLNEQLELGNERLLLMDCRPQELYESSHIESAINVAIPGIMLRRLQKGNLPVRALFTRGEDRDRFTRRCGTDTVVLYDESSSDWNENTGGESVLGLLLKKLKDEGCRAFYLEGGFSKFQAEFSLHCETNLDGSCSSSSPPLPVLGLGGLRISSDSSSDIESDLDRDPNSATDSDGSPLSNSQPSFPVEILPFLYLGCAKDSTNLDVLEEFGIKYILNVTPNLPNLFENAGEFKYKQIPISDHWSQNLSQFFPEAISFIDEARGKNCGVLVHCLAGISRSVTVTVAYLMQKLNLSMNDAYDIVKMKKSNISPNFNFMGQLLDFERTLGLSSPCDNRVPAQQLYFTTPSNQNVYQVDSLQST

[6] = biological target: Voltage-gated potassium channel subunit beta-2 (Rattus norvegicus) (UniProt P62483); assay: KvBeta enzyme negative modulators, primary screen, biochemical, NADPH fluorescence (AID 622;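 active = fluorescence slope higher than the sample average by over 3 SD, cut at about -0.22 in these data, passing the limit was not always enough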;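 note: slope of raw intensity against log time taken from 70 to 1610 s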); conditions: recombinant KvBeta, 4-cyanobenzaldehyde reduction, at 10 µM, stronger effect = higher value
Chain of Voltage-gated potassium channel subunit beta-2 (Rattus norvegicus) (P62483 whole entry, looked up): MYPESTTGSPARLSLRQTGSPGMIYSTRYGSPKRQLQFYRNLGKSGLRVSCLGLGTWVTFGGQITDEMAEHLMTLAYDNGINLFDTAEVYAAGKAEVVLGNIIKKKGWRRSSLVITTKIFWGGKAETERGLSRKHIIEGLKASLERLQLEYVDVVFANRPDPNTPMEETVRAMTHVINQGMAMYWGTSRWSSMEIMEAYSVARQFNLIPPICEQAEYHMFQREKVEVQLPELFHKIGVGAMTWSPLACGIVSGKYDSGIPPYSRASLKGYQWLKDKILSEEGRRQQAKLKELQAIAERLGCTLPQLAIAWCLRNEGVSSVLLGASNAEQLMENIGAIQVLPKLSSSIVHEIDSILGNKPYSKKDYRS

[7] = biological target: Voltage-gated potassium channel subunit beta-2 (Rattus norvegicus) (UniProt P62483); assay: KvBeta positive modulators, primary screen, biochemical, NADPH fluorescence (AID 623;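 active = NADPH fluorescence slope more negative than the mean of all samples by about 3 SD, 99.7% confidence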;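 note: fluorescence intensity change per second fitted from 20 to 320 s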); conditions: Recombinant KvBeta, NADPH fluorescence decrease slope, 10 min; at 10 µM; stronger effect = lower value
[8] = biological target: Alpha-2C adrenergic receptor (Homo sapiens) (UniProt P18825); assay: modulators of alpha2C/GIRK thallium flux, primary screen, cell-based, HEK293 alpha2C/GIRK1/2 (AID 624;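 active = fluorescence slope after compound addition differing from the mean of all screened samples at 99.7% confidence, in either direction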;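 note: slope of fluorescence ratio to pre-addition baseline per second over 15 to 24 s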); conditions: thallium flux BTC fluorescence, at 10 µM, actives lie on both sides
Chain of Alpha-2C adrenergic receptor (Homo sapiens) (P18825 whole entry, looked up): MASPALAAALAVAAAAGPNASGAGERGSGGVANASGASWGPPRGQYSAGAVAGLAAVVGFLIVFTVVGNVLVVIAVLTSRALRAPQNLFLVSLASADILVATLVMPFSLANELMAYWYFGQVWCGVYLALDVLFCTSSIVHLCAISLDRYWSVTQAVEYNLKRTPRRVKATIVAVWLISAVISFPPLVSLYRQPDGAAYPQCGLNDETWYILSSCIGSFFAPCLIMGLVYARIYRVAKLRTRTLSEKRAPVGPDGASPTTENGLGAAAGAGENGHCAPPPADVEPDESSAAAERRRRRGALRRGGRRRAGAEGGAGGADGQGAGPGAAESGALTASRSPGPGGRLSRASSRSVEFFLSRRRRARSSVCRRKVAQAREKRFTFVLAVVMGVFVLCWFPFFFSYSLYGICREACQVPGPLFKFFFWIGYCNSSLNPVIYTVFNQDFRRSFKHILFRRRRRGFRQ

[9] = inhibitors of larval lipid processing in zebrafish, primary screen, whole organism, PED6 fluorescence, gall bladder and intestine (AID 686;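 active = a full or partial loss of lipid-probe fluorescence in the fish gall bladder, intestine or both, judged by eye; inactive = no fluorescence loss, or compound toxic to the fish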;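 note: larvae 5 to 7 days old with five fish per well; signal comes from phospholipase A2 cleavage of quenched PED6 carried via bile; overnight exposure to compound and PED6 before scoring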); conditions: Zebrafish larvae PED6 lipid processing, fluorescence scoring; screened at 20 µM (by protocol)
[10] = inhibitors of Chlamydomonas gravitaxis, primary screen, whole organism, Chlamydomonas reinhardtii, WT vs cilia-less mutant, absorbance, 96-well (AID 463189); conditions: OD600 absorbance, 2 days, at 10 µM, stronger effect = higher value;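 note: 0% = wild type cc124 cells in DMSO and 100% = ciliumless bld1 mutant cells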
[11] = inhibitors of Sendai virus-induced IRF3 signaling, primary screen, TLR/RLR signaling modifier project, cell-based, Sendai virus stimulus, luciferase, 10K MLSCN set (AID 602276;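 active = inhibition at or above 50% at 10 µM; inactive = inhibition below 50%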;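 note: firefly luciferase from ISG56 promoter only with Renilla not read in this screen; 0% = Sendai virus plus DMSO and 100% = medium plus DMSO without virus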); conditions: HEK293 RL24 IRF3 luciferase reporter, at 10 µM, stronger effect = higher value
[12] = inhibitors of poly I:C-induced TLR3 signaling, primary screen, cell-based, poly I:C stimulus, luciferase, 10K MLSCN set (AID 602277;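 active = inhibition of the reporter signal at or above 50%; inactive = inhibition below 50%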); conditions: HEK293-TLR3 RL24 IRF3 luciferase reporter, at 10 µM, stronger effect = higher value
[13] = biological target: Muscarinic acetylcholine receptor M4 (Homo sapiens) (UniProt P08173); assay: compounds altering M4/GIRK thallium flux, either direction, primary screen, M4 allosteric agonist project, cell-based, HEK293 M4/GIRK, BTC-AM (AID 625;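 active = fluorescence slope after compound addition differing from the mean of all tested samples at 99.7% confidence, mostly higher but some lower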;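 note: thallium influx through GIRK channels coupled to M4 in HEK293 cells with BTC-AM dye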); conditions: at 10 µM, actives lie on both sides
Chain of Muscarinic acetylcholine receptor M4 (Homo sapiens) (P08173 whole entry, looked up): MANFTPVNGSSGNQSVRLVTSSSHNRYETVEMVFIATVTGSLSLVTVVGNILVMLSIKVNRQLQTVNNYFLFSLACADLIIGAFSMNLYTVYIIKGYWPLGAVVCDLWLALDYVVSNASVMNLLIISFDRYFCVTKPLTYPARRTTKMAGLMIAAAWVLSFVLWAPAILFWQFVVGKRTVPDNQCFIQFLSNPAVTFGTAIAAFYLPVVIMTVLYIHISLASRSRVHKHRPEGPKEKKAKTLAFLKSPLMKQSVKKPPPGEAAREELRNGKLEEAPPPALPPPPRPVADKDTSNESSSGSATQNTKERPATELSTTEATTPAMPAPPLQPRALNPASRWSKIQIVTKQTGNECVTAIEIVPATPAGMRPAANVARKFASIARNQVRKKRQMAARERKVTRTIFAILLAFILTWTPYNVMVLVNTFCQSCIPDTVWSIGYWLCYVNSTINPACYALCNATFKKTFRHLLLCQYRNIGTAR

[14] = measured here: cell density z-score
[15] = measured here: nuclear c-Myc green intensity z-score
[16] = measured here: nuclear pErk red intensity z-score, stronger effect = higher value

Q: What does the source list for `O=C(O)Cc1cc(I)c(Oc2ccc(O)c(I)c2)c(I)c1`?
A: cell count [1]: 625; inhibition [1]: 3.9% (inactive); inhibition of aggregation [2]: 12.4% (inactive); nuclei count [2]: 103%; inhibition [3]: -92% (inactive); nuclei count [3]: 123%; z-score [4, 14]: 0.485; z-score [4, 15]: -0.133; z-score [4, 16]: 0.686; inhibition [5]: 8% (inactive); fluorescence slope [6]: -0.541 (inactive); NADPH fluorescence slope [7]: -4.1e-05 (inactive); slope [8]: 0.00612 (inactive); outcome [9]: inactive; inhibition [10]: 22% (inactive); inhibition [11]: -15.1% (inactive); inhibition [12]: -273% (inactive)

Q: Which results are given for `Cc1ccc(N(CC(O)CN2CCCC2)S(=O)(=O)c2ccc(C)cc2)cc1` (stereo unspecified)?
A: cell count [1]: 415; inhibition [1]: -5.4% (inactive); inhibition of aggregation [2]: 8.3% (inactive); nuclei count [2]: 97.4%; inhibition [3]: -210% (inactive); nuclei count [3]: 148%; z-score [4, 14]: 1.32; z-score [4, 15]: -1.19; z-score [4, 16]: -0.796; inhibition [5]: 13.2% (inactive); fluorescence slope [6]: -0.388 (inactive); NADPH fluorescence slope [7]: -5e-05 (inactive); slope [8]: 0.00478 (inactive); outcome [9]: inactive; inhibition [10]: 7.07% (inactive); inhibition [11]: -14.3% (inactive); inhibition [12]: -1.97% (inactive)

Q: For `C=CCOc1nc2c(c(=O)n(C)c(=O)n2C)n1Cc1c(Cl)cccc1Cl`, which cell count [1] is on record?
A: 556

Q: And the inhibition [1]?
A: -2.9% (inactive)

Q: What about the inhibition of aggregation [2] of the same compound?
A: -47.7% (inactive)

Q: And the nuclei count [2]?
A: 115%

Q: What about the inhibition [3] of the same compound?
A: 14% (inactive)

Q: What about the nuclei count [3] of the same compound?
A: 113%

Q: What about the z-score [4, 14] of the same compound?
A: -0.686

Q: What about the z-score [4, 15] of the same compound?
A: 2.36

Q: And the z-score [4, 16]?
A: -0.556

Q: And the inhibition [5]?
A: -4.7% (inactive)

Q: What about the fluorescence slope [6] of the same compound?
A: -0.502 (inactive)

Q: What about the NADPH fluorescence slope [7] of the same compound?
A: -0.000118 (inactive)

Q: And the slope [8]?
A: 0.00485 (inactive)

Q: And the outcome [9]?
A: inactive

Q: And the inhibition [10]?
A: -9.21% (inactive)

Q: What about the inhibition [11] of the same compound?
A: 11.4% (inactive)

Q: And the inhibition [12]?
A: 16% (inactive)

Q: Which results are given for `CC(NC(=O)Nc1nccs1)(C(F)(F)F)C(F)(F)F`?
A: cell count [1]: 649; inhibition [1]: -2.2% (inactive); inhibition of aggregation [2]: 0.8% (inactive); nuclei count [2]: 108%; inhibition [3]: -11.3% (inactive); nuclei count [3]: 107%; z-score [4, 14]: -0.519; z-score [4, 15]: -0.302; z-score [4, 16]: -0.913; inhibition [5]: -0.233% (inactive); fluorescence slope [6]: -0.47 (inactive); NADPH fluorescence slope [7]: -3.5e-05 (inactive); slope [8]: 0.00627 (inactive); fluorescence slope [13]: 0.00776 (inactive); outcome [9]: inactive; inhibition [10]: -9.58% (inactive); inhibition [11]: 1.15% (inactive); inhibition [12]: 56.3% (active)

Q: Which results are given for `CCOC(=O)c1ccc(-n2c(=O)[nH]c3ccccc3c2=O)cc1`?
A: cell count [1]: 443; inhibition [1]: -3.4% (inactive); inhibition of aggregation [2]: 7.1% (inactive); nuclei count [2]: 80%; inhibition [3]: -140% (inactive); nuclei count [3]: 136%; z-score [4, 14]: -0.719; z-score [4, 15]: -0.246; z-score [4, 16]: 0.316; inhibition [5]: 11.4% (inactive); fluorescence slope [6]: -0.415 (inactive); NADPH fluorescence slope [7]: -5.7e-05 (inactive); slope [8]: 0.00476 (inactive); outcome [9]: inactive; inhibition [10]: 9.26% (inactive); inhibition [11]: -16.9% (inactive); inhibition [12]: -29.3% (inactive)

Q: With `CN(C)c1ccc(C=NCC2(O)CCOC(C)(C)C2)cc1` (stereo unspecified) as the compound, how does the cell count [1] read?
A: 470

Q: What about the inhibition [1] of the same compound?
A: -13.2% (inactive)

Q: And the inhibition of aggregation [2]?
A: -13.7% (inactive)

Q: And the nuclei count [2]?
A: 108%

Q: What about the inhibition [3] of the same compound?
A: -145% (inactive)

Q: What about the nuclei count [3] of the same compound?
A: 144%

Q: And the z-score [4, 14]?
A: -1.86

Q: And the z-score [4, 15]?
A: -0.94

Q: What about the z-score [4, 16] of the same compound?
A: 0.52

Q: What about the inhibition [5] of the same compound?
A: 17.5% (inactive)

Q: What about the fluorescence slope [6] of the same compound?
A: -0.423 (inactive)

Q: What about the NADPH fluorescence slope [7] of the same compound?
A: -0.000132 (inactive)

Q: What about the slope [8] of the same compound?
A: 0.00493 (inactive)

Q: What about the outcome [9] of the same compound?
A: inactive

Q: What about the inhibition [10] of the same compound?
A: 7.69% (inactive)

Q: And the inhibition [11]?
A: 13% (inactive)

Q: What about the inhibition [12] of the same compound?
A: 13.9% (inactive)

Q: For `Cn1cnc2c1c(=O)[nH]c(=O)n2C`, which cell count [1] is on record?
A: 544

Q: And the inhibition [1]?
A: -10.8% (inactive)

Q: What about the inhibition of aggregation [2] of the same compound?
A: -16.4% (inactive)

Q: What about the nuclei count [2] of the same compound?
A: 97%

Q: What about the inhibition [3] of the same compound?
A: -30.6% (inactive)

Q: And the nuclei count [3]?
A: 124%

Q: What about the z-score [4, 14] of the same compound?
A: -0.137

Q: What about the z-score [4, 15] of the same compound?
A: -0.093

Q: What about the z-score [4, 16] of the same compound?
A: 1.06

Q: What about the inhibition [5] of the same compound?
A: -6.41% (inactive)

Q: What about the fluorescence slope [6] of the same compound?
A: -0.513 (inactive)

Q: What about the NADPH fluorescence slope [7] of the same compound?
A: 1.2e-05 (inactive)

Q: What about the slope [8] of the same compound?
A: 0.00542 (inactive)

Q: And the outcome [9]?
A: inactive

Q: What about the inhibition [10] of the same compound?
A: 8.14% (inactive) and 20.9% (inactive)

Q: What about the inhibition [11] of the same compound?
A: 13.1% (inactive)

Q: And the inhibition [12]?
A: 16.1% (inactive)

Q: For `CN(CCO)CC(O)Cn1cnc2c1c(=O)n(C)c(=O)n2C` (stereo unspecified) (tested in a mixture with another compound), which cell count [1] is on record?
A: 638

Q: And the inhibition [1]?
A: -0.3% (inactive)

Q: And the inhibition of aggregation [2]?
A: 1.1% (inactive)

Q: And the nuclei count [2]?
A: 103%

Q: What about the inhibition [3] of the same compound?
A: 6.8% (inactive)

Q: What about the nuclei count [3] of the same compound?
A: 125%

Q: And the z-score [4, 14]?
A: 0.569

Q: And the z-score [4, 15]?
A: 0.0927

Q: What about the z-score [4, 16] of the same compound?
A: 0.334

Q: And the inhibition [5]?
A: 10.2% (inactive)

Q: And the fluorescence slope [6]?
A: -0.511 (inactive)

Q: And the NADPH fluorescence slope [7]?
A: -6e-05 (inactive)

Q: What about the slope [8] of the same compound?
A: 0.00421 (inactive)

Q: What about the outcome [9] of the same compound?
A: inactive

Q: What about the inhibition [10] of the same compound?
A: -10.3% (inactive)

Q: And the inhibition [11]?
A: 3.79% (inactive)

Q: What about the inhibition [12] of the same compound?
A: 33.4% (inactive)

Q: Which results are given for `NC(N)=NS(=O)(=O)c1ccc(N)cc1`?
A: cell count [1]: 630; inhibition [1]: 0.4% (inactive); inhibition of aggregation [2]: 9.4% (inactive); nuclei count [2]: 99.7%; inhibition [3]: -107% (inactive); nuclei count [3]: 136%; z-score [4, 14]: 0.695; z-score [4, 15]: -0.407; z-score [4, 16]: -0.348; inhibition [5]: 14.6% (inactive); fluorescence slope [6]: -0.497 (inactive); NADPH fluorescence slope [7]: -7.4e-05 (inactive); slope [8]: 0.00546 (inactive); outcome [9]: inactive; inhibition [10]: -2.06% (inactive); inhibition [11]: 18.4% (inactive); inhibition [12]: 34.4% (inactive)

Q: Which cell count [1] does the source give for `CO[C@@]1(NC(=O)CSCC#N)C(=O)N2C(C(=O)O)=C(CSc3nnnn3C)CS[C@@H]21` here?
A: 632

Q: What about the inhibition [1] of the same compound?
A: -3.9% (inactive)

Q: What about the inhibition of aggregation [2] of the same compound?
A: 3.8% (inactive)

Q: And the nuclei count [2]?
A: 103%

Q: And the inhibition [3]?
A: -96.3% (inactive)

Q: And the nuclei count [3]?
A: 143%

Q: What about the z-score [4, 14] of the same compound?
A: 0.71

Q: And the z-score [4, 15]?
A: -0.314

Q: And the z-score [4, 16]?
A: -0.547

Q: And the inhibition [5]?
A: 19.2% (inactive)

Q: What about the fluorescence slope [6] of the same compound?
A: -0.497 (inactive)

Q: And the NADPH fluorescence slope [7]?
A: -7e-05 (inactive)

Q: And the slope [8]?
A: 0.00536 (inactive)

Q: And the outcome [9]?
A: inactive

Q: And the inhibition [10]?
A: 5.45% (inactive) and -4.17% (inactive)

Q: What about the inhibition [11] of the same compound?
A: 7.82% (inactive)

Q: What about the inhibition [12] of the same compound?
A: 28.6% (inactive)
